Data from PubChem BioAssay (NCI).
The panel holds about 83,000 compounds, 20% with a hit somewhere; the sample as a whole holds those more often.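 48-hour exposure, single concentration, 96-well plates; percent growth endpoint where 0 means no net growth. Active: below 10.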 Values without a mark were called inactive. Calls of active or inactive are those of the source.

Legend:
Test in all cases: NCI-60 one-dose screen, 48 h (100 = growth as untreated, 0 = no growth, -100 = all killed)
Conditions in all cases: 10 µM unless noted
[1] = test system: HCT-15 colon
[2] = test system: HT29 colon
[3] = test system: SNB-75 CNS
[4] = test system: SNB-19 CNS
[5] = test system: U251 CNS
[6] = test system: PC-3 prostate
[7] = test system: SK-MEL-5 melanoma
[8] = test system: UACC-62 melanoma
[9] = test system: LOX IMVI melanoma
[10] = test system: SK-MEL-28 melanoma
[11] = test system: SK-MEL-2 melanoma
[12] = test system: EKVX NSCLC
[13] = test system: SN12C renal
[14] = test system: UO-31 renal
[15] = test system: TK-10 renal
[16] = test system: ACHN renal
[17] = test system: CAKI-1 renal
[18] = test system: A498 renal
[19] = test system: CCRF-CEM leukemia
[20] = test system: MOLT-4 leukemia

SMILES	growth [1]	growth [2]	growth [3]	growth [4]	growth [5]	growth [6]	growth [7]	growth [8]	growth [9]	growth [10]	growth [11]	growth [12]	growth [13]	growth [14]	growth [15]	growth [16]	growth [17]	growth [18]	growth [19]	growth [20]
N#Cc1c(-c2ccccc2)cc(-c2ccccc2)n(CCCCC(=O)NO)c1=O	13.8%	19.1%	-8.42% (active)	43.3%	29.1%	32.9%	-53% (active)	2.89% (active)	-54.9% (active)	17.6%	40.6%	30.6%	23.2%	-51.6% (active)	28.4%	2.83% (active)	1% (active)	13.2%	11.9%	11.4%
CC(O)CNC(Cc1ccccc1)c1ccc2c(c1)OCO2 (stereo not given)	104%	65.5%	90.2%	101%	97.3%	65.8%	100%	91.4%	92.5%	72.3%	65%	96.6%	105%	69.7%	82.9%	101%	93.1%	89.9%	96.3%	95.4%
OC1CSSC1Cn1cnc2c(Nc3ccc(OCc4cccc(F)c4)c(Cl)c3)ncnc21 (stereo not given)	-64% (active)	3.96% (active)	54.1%	-49.4% (active)	-26.3% (active)	-69.3% (active)	-55.6% (active)	-68.9% (active)	-82.6% (active)	-9.14% (active)	-33.4% (active)	-71.9% (active)	30.5%	11.9%	-5.98% (active)	15.6%	19.6%	69.6%	-8.33% (active)	-41.8% (active)
COc1ccc(-c2cc(-c3cc(OC)ccc3OC)nc(SCC(C)=O)c2C#N)cc1	52.7%	81.8%	42.7%	75.8%	74.4%	56.2%	65.7%	67.1%	57.9%	68%	78.6%	51.6%	76.7%	41.1%	101%	56.5%	40.6%	39%	69.2%	37.9%
CCN(CC)C(=O)CC1=C(C)/C(=C/c2[nH]c(-c3ccc[nH]3)cc2OC)N=C1C	1.25% (active)	12.4%	14.2%	42.4%	23.9%	3.87% (active)	-59.3% (active)	-51.8% (active)	-58.8% (active)	25.6%	-36.1% (active)	32.7%	29.1%	-59.3% (active)	28.2%	1.61% (active)	-8.05% (active)	-8.32% (active)	25.8%	12.4%
C=C(C)[C@@H]1CC[C@]2(C)[C@H](C=CC3=C4C[C@@](C)(CO)CC[C@]4(C)CC[C@]32C)[C@@]1(C)CCCN	-82% (active)	-38.7% (active)	-6.45% (active)	34.3%	-64.5% (active)	-34% (active)	17.5%	77.6%	-100% (active)	-79.8% (active)	-52.5% (active)	42.5%	-13.4% (active)	47.2%	-68.4% (active)	-94.9% (active)	-81.6% (active)	68.3%	0.791% (active)	-10.5% (active)
C=C1C(=O)O[C@H]2[C@H]1CC/C(COC(=O)/C=C\C(=O)NCc1ccc(Cn3c(=O)sn(CCCCl)c3=O)cc1)=C\CC[C@@]1(C)O[C@@H]21	30.8%	46.9%	88.5%	94.8%	79.6%	76.9%	102%	65.1%	64.2%	100%	83.4%	94.1%	64.9%	53.1%	57.7%	40.2%	51.6%	103%	1.6% (active)	60.7%
N=C(N)c1ccc(OCCSCCOc2ccc(C(=N)N)cc2)cc1	85.1%	85.4%	71.2%	56.7%	48%	90.6%	41.4%	67.4%	90.5%	92.2%	82.5%	56.6%	37.4%	70.7%	60.8%	74.3%	51.7%	51.7%	97.6%	93.4%
N#Cc1c(-c2cccc(Cl)c2)cc(-c2cccnc2)[nH]c1=O	44.8%	115%	61.1%	67.9%	71.8%	87.3%	67.1%	36.6%	81.2%	64.4%	79.7%	100%	82.6%	64.3%	127%	89%	72.8%	101%	71.5%	72.1%
COc1ccc2c(c1)c(-c1nc(-c3ccc4ccccc4c3)cs1)cn2C	73%	51.3%	109%	99.8%	91%	87.1%	94.5%	91.3%	86%	89.6%	108%	85.8%	93.6%	70.6%	102%	87.4%	83.6%	86.8%	88.7%	84%
CCCOC(=O)Nc1nc2ccc(SCC)cc2s1	54.3%	31.3%	90.5%	84.5%	85%	80.8%	83.6%	61.2%	71.1%	85.9%	76.2%	94.3%	89.6%	90.7%	84.9%	107%	79.8%	70.7%	72.1%	72.9%
CC(C)C1C2=C(NCCN1C(=O)c1ccncc1)C(C)(C)N(Cc1ccccc1)C2=O (stereo not given)	103%	92.8%	81.7%	101%	100%	96.1%	105%	95.6%	95.5%	114%	97.4%	99.1%	93.3%	83.2%	89.9%	105%	94.4%	113%	108%	84%
CCCC(O)Cn1ncc(C(=O)OCC)c1NC(=O)NCc1cccc(C(F)(F)F)c1 (stereo not given)	104%	85.9%	101%	104%	105%	64.7%	93.6%	80.1%	87.5%	105%	73.4%	90.5%	93.7%	65%	90.4%	97.7%	83.8%	99%	5.39% (active)	62%
CCN1CCN(CCNc2nccc(-c3c(-c4ccc(F)c(O)c4)nc4occn34)n2)S1(=O)=O	17.8%	20.1%	83.5%	73.7%	45.7%	13.7%	-22.7% (active)	-44.9% (active)	15.6%	42.2%	1.39% (active)	47.9%	33.9%	4.38% (active)	44.9%	16.5%	18.5%	49.1%	9.35% (active)	-9.69% (active)
Oc1c(CN2CCC(N3CCOCC3)CC2)cc(Cc2cc(CN3CCC(N4CCOCC4)CC3)c(O)c3ncccc23)c2cccnc12	24%	30.2%	56.9%	29.3%	27.5%	13.1%	8.31% (active)	-6.33% (active)	1.05% (active)	45%	53.7%	24.9%	29.1%	17.9%	42.3%	23.5%	13.2%	69.1%	12.6%	6.57% (active)
